What all share (experiment): DAPPL (digital affinity profiling via proximity ligation, sequencing); 10 mM Tris-HCl pH 7.5, 50 mM NaCl, 1 mM DTT, 4% glycerol, room temperature, 30 min; GST-TFs on glutathione beads, 16-mer random dsDNA library, 0.1% formaldehyde crosslink after washing; high values mean tight binding
One assay addresses T1, FEV (Homo sapiens, UniProt Q99581 1-238).
T1 sequence: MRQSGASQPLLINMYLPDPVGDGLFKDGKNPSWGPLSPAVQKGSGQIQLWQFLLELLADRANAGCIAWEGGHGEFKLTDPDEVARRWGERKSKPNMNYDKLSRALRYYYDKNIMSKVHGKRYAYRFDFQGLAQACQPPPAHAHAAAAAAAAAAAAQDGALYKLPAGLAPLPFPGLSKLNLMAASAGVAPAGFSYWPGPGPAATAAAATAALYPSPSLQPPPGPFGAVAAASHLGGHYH
The settings on record: protein: recombinant; tags: N-terminal GST; dsDNA, one strand shown. In outline:
(§1)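 Human transcription factors were made in yeast as GST fusions, captured on glutathione beads and barcoded with DNA. With a tag-only sample included, the pool was incubated with 200 nmole of a random double-stranded 16-mer DNA library in Tris/NaCl/DTT/glycerol buffer at room temperature for 30 min, then crosslinked with 0.1% formaldehyde after washing, ligated by proximity, amplified and sequenced. For binding signal, each hexamer's read frequency for a factor is divided by its frequency for the tag-only sample.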

The target of the next assay is ETV5 (Homo sapiens, UniProt P41161 1-510). Conditions: protein: recombinant; tags: N-terminal GST; dsDNA, one strand shown. In short, it runs like this: as §1
Chain of ETV5 (P41161 whole entry): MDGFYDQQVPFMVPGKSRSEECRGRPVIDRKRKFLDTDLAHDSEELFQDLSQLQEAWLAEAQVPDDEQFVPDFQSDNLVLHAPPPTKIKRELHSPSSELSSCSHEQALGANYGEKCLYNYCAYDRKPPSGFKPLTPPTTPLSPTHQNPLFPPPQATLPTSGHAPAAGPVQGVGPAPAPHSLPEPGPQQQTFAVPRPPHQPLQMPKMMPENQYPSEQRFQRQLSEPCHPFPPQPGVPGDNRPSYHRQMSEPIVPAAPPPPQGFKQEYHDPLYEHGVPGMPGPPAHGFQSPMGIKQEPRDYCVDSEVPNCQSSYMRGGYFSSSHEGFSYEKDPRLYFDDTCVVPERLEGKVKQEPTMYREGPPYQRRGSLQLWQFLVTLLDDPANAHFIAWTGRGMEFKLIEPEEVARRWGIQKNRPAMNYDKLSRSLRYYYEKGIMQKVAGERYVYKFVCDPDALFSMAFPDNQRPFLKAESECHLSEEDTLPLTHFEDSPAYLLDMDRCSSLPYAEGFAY
Another assay concerns the target HSF1 (Homo sapiens, UniProt Q00613 1-529). Conditions: protein: recombinant; tags: N-terminal GST; chain copies: 3; dsDNA, one strand shown. In outline: as §1
The next assay addresses T2, SPIC (Homo sapiens, UniProt Q8N5J4 1-248).
T2 sequence: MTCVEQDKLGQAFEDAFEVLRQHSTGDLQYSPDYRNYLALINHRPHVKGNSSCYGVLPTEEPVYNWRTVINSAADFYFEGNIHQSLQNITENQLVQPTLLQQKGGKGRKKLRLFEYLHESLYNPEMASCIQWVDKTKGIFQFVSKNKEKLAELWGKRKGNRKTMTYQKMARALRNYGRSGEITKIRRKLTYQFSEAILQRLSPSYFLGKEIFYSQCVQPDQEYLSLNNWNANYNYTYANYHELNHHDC
The settings on record: protein: recombinant; tags: N-terminal GST; dsDNA, one strand shown. In short, it runs like this: as §1

The target of another assay is ELF4 (Homo sapiens, UniProt Q99607 1-663). Conditions: protein: recombinant; tags: N-terminal GST; dsDNA, one strand shown. In short, it runs like this:
as §1

Another assay deals with T3, ELK4 (Homo sapiens, UniProt P28324-2 1-405).
T3 sequence: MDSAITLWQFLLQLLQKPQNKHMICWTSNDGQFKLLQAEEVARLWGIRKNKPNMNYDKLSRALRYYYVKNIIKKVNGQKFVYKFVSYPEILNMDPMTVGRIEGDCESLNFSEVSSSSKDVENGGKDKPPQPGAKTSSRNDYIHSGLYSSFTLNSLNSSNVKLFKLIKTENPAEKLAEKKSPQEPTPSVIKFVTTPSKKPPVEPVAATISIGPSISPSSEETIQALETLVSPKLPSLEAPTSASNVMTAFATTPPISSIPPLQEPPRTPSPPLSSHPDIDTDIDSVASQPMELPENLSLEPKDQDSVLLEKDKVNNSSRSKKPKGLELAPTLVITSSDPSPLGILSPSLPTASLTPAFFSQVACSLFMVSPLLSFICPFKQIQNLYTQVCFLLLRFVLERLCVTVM
The settings on record: protein: recombinant; tags: N-terminal GST; dsDNA, one strand shown. In short, it runs like this: as §1

The target of a further assay is T4, ETV2 (Homo sapiens, UniProt O00321 1-342).
T4 sequence: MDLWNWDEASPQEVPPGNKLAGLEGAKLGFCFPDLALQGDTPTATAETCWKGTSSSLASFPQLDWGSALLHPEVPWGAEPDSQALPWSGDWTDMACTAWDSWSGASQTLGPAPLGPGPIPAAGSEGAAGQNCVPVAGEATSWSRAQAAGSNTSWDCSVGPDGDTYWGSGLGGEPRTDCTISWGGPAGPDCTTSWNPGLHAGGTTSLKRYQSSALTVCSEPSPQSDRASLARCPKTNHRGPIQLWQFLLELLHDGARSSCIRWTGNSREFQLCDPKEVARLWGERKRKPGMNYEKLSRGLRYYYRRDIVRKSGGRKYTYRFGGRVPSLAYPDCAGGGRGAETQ
Conditions: protein: recombinant; tags: N-terminal GST; dsDNA, one strand shown. In outline: as §1

The next assay addresses T5, ELF3 (Homo sapiens, UniProt P78545 1-371).
T5 sequence: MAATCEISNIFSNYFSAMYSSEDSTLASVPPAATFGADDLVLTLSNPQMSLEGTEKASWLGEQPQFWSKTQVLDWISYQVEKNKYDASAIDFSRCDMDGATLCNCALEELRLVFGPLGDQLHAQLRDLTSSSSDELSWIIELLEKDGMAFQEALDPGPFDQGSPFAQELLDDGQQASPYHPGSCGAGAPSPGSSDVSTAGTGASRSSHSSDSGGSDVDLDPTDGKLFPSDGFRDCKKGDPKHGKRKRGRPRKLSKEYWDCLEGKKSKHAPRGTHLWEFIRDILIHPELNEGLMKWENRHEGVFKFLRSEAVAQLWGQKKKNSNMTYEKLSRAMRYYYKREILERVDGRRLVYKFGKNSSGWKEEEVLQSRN
Conditions: protein: recombinant; tags: N-terminal GST; dsDNA, one strand shown. In short, it runs like this:
as §1

Another assay deals with CRX (Homo sapiens, UniProt O43186 1-299). The settings on record: protein: recombinant; tags: N-terminal GST; dsDNA, one strand shown. In short, it runs like this:
as §1

A further assay addresses ETV1 (Homo sapiens, UniProt P50549 1-477). Conditions: protein: recombinant; tags: N-terminal GST; dsDNA, one strand shown. In outline:
as §1

In another assay the target is T6, ERF (Homo sapiens, UniProt P50548 1-548).
T6 sequence: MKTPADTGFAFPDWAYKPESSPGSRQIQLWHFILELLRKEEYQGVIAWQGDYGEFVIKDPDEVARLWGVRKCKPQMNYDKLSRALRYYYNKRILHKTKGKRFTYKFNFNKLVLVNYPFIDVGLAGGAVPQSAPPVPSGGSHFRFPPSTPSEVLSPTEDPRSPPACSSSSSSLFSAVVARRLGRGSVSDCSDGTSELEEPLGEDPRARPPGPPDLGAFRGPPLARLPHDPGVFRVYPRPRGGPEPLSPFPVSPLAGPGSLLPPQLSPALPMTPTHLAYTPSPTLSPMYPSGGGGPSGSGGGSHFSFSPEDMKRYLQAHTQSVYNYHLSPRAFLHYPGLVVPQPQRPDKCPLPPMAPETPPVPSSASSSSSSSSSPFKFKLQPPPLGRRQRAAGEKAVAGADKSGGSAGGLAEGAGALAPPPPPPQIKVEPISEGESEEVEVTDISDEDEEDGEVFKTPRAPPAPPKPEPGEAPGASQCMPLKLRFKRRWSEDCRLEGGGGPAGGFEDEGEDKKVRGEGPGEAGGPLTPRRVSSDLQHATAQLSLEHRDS
The settings on record: protein: recombinant; tags: N-terminal GST; dsDNA, one strand shown. In short, it runs like this: as §1

Another assay has as its target T7, ETV3L (Homo sapiens, UniProt Q6ZN32 1-361).
T7 sequence: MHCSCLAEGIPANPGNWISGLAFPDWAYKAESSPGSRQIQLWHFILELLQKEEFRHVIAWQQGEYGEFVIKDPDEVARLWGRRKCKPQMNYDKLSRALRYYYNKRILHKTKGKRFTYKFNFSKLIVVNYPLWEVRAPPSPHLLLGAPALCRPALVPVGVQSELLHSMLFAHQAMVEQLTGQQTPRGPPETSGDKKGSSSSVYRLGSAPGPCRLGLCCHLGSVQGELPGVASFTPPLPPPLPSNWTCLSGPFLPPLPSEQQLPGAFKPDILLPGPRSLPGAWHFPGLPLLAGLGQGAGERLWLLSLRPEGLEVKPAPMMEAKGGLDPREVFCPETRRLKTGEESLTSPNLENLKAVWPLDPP
The settings on record: protein: recombinant; tags: N-terminal GST; dsDNA, one strand shown. In outline: as §1

A further assay deals with T8, ETS2 (Homo sapiens, UniProt P15036 1-469).
T8 sequence: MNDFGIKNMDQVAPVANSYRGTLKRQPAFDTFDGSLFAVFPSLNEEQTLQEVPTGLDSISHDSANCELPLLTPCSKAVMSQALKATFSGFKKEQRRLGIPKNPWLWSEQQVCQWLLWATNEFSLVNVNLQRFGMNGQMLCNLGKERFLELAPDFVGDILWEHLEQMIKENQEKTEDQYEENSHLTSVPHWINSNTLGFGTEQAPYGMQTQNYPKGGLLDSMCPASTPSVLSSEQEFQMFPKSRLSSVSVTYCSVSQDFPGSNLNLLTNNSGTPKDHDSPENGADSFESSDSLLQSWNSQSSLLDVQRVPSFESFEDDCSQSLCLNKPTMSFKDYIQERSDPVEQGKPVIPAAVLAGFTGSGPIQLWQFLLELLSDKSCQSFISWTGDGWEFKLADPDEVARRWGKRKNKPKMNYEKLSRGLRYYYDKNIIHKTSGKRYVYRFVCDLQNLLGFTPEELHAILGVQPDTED
Conditions: protein: recombinant; tags: N-terminal GST; dsDNA, one strand shown. In outline: as §1

The next assay has as its target T9, SPDEF (Homo sapiens, UniProt O95238 1-335).
T9 sequence: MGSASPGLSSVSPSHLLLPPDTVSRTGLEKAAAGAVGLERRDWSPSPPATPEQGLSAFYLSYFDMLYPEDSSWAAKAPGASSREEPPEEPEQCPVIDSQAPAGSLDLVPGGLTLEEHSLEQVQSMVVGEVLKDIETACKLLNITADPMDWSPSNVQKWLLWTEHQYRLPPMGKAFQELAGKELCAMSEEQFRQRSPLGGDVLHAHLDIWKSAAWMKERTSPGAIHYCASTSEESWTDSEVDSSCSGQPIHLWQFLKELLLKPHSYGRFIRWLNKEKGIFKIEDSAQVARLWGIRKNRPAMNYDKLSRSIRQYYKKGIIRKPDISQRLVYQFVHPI
The settings on record: protein: recombinant; tags: N-terminal GST; dsDNA, one strand shown. In outline:
as §1

The target of a further assay is T10, ETV7 (Homo sapiens, UniProt Q9Y603 1-341).
T10 sequence: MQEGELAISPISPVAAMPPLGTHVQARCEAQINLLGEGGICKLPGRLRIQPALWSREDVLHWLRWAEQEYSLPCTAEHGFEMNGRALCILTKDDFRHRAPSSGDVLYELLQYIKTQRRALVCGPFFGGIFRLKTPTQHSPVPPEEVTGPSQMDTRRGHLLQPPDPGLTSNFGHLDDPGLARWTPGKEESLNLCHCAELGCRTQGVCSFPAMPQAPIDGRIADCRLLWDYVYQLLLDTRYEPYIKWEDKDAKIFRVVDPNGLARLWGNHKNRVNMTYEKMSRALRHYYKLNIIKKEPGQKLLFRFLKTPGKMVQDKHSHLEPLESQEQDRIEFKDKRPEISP
Conditions: protein: recombinant; tags: N-terminal GST; dsDNA, one strand shown. In outline: as §1

Another assay has as its target T11, ELF5 (Homo sapiens, UniProt Q9UKW6-2 1-255).
T11 sequence: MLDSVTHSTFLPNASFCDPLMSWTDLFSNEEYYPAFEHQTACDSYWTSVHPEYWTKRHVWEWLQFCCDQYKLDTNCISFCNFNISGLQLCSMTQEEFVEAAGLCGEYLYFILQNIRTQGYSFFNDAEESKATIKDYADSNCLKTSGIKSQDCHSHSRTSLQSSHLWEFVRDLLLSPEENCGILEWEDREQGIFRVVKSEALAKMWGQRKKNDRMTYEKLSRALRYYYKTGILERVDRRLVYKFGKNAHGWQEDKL
Conditions: protein: recombinant; tags: N-terminal GST; dsDNA, one strand shown. In short, it runs like this:
as §1

The target in the next assay is T12, ETV3 (Homo sapiens, UniProt P41162-2 1-143).
T12 sequence: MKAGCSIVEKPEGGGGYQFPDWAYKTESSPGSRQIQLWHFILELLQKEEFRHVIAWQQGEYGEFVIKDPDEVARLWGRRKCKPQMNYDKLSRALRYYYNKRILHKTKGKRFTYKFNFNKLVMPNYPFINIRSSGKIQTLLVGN
Conditions: protein: recombinant; tags: N-terminal GST; dsDNA, one strand shown. In outline: as §1

The next assay has as its target ETV6 (Homo sapiens, UniProt P41212 1-452). Conditions: protein: recombinant; tags: N-terminal GST; dsDNA, one strand shown. In short, it runs like this: as §1

Chain of ETV1 (P50549 whole entry): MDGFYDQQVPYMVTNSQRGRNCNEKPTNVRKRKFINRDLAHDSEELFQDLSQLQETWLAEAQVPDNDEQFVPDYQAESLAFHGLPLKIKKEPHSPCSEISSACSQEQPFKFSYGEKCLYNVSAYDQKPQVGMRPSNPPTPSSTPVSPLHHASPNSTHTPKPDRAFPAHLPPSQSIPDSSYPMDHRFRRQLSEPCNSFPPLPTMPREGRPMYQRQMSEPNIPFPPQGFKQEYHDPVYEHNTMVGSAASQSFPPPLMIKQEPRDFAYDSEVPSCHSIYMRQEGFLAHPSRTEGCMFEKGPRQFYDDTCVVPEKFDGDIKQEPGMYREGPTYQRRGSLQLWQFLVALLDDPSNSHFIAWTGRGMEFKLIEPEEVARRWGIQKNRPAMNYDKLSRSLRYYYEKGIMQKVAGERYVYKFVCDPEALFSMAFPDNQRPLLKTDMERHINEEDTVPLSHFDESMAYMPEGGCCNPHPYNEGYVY
Chain of ELF4 (Q99607 whole entry): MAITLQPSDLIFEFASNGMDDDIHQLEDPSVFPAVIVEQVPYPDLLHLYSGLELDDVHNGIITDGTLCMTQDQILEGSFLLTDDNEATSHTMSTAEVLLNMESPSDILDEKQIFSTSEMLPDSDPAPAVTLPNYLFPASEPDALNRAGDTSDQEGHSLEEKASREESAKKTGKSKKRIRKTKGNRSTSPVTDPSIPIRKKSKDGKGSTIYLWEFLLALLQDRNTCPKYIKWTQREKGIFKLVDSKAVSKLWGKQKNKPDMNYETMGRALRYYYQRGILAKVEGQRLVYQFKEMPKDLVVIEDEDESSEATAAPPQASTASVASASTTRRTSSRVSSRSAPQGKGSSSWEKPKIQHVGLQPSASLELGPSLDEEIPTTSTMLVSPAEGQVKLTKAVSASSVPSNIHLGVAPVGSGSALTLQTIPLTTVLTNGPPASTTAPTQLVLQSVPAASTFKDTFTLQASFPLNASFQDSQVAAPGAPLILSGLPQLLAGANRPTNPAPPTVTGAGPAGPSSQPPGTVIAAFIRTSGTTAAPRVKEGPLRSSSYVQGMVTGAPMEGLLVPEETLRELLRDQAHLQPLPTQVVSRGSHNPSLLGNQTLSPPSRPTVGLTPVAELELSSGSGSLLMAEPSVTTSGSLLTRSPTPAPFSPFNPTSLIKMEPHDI
Chain of ETV6 (P41212 whole entry): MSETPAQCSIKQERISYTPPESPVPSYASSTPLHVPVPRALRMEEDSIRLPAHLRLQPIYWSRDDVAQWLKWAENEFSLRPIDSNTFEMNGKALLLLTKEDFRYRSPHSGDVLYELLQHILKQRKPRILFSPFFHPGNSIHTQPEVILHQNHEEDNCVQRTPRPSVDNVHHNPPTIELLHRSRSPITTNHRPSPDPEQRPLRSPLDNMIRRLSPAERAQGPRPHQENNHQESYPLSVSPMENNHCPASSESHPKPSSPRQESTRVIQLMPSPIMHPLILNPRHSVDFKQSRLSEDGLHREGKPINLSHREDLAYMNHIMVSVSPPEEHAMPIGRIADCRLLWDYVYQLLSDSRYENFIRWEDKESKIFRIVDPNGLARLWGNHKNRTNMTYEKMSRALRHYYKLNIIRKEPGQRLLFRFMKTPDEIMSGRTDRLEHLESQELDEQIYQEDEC
Chain of HSF1 (Q00613 whole entry): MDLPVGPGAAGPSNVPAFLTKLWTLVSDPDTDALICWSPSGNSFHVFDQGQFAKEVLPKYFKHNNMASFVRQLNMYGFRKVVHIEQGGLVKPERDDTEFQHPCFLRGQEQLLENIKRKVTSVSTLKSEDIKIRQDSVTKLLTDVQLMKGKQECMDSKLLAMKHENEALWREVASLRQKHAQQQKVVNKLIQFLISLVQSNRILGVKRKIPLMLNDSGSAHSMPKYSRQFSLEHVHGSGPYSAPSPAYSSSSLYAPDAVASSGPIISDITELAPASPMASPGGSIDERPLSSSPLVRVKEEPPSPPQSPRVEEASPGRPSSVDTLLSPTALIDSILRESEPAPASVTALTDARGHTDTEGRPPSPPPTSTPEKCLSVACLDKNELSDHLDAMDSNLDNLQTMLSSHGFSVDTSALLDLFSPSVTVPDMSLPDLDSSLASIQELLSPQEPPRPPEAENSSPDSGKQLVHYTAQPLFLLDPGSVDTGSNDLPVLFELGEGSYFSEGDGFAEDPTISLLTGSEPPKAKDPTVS
Chain of CRX (O43186 whole entry): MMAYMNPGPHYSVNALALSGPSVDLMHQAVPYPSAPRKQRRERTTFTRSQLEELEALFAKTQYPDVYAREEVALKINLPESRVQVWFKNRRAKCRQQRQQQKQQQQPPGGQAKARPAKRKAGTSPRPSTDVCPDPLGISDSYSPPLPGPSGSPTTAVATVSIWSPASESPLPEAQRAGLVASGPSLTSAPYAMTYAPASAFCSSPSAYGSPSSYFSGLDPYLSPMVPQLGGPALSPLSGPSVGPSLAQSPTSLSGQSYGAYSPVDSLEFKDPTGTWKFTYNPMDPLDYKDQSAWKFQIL

With ACCTTA, the binding signal is 1.27 fold enrichment (6-mer frequency, TF over GST control) in the assay with FEV; 1.23 fold enrichment (6-mer frequency, TF over GST control) with ETV5; 1.19 fold enrichment (6-mer frequency, TF over GST control) with HSF1; 1.11 fold enrichment (6-mer frequency, TF over GST control) in the assay with SPIC; 1.24 fold enrichment (6-mer frequency, TF over GST control) in the assay with ELF4; 1.32 fold enrichment (6-mer frequency, TF over GST control) with ELK4. Also, the binding signal in the assay with ETV2 is 1.32 fold enrichment (6-mer frequency, TF over GST control); with ELF3, 1.22 fold enrichment (6-mer frequency, TF over GST control); with CRX, 1.43 fold enrichment (6-mer frequency, TF over GST control); with ETV1, 1.4 fold enrichment (6-mer frequency, TF over GST control); with ERF, 1.29 fold enrichment (6-mer frequency, TF over GST control); with ETV3L it was 1.19 fold enrichment (6-mer frequency, TF over GST control). Also, the binding signal in the assay with ETS2 is 1.16 fold enrichment (6-mer frequency, TF over GST control); with SPDEF it was 1.3 fold enrichment (6-mer frequency, TF over GST control); in the assay with ETV7 it was 1.21 fold enrichment (6-mer frequency, TF over GST control); with ELF5, 1.26 fold enrichment (6-mer frequency, TF over GST control); with ETV3 it was 1.17 fold enrichment (6-mer frequency, TF over GST control); with ETV6, 1.21 fold enrichment (6-mer frequency, TF over GST control).

The values above are taken from publication PMC7862700, “An all-to-all approach to the identification of sequence-specific readers for epigenetic DNA modifications on cytosine”.
